# From paper PMC9911399, “Two distinct binding modes provide the RNA-binding protein RbFox with extraordinary sequence specificity”
# Substitutions are numbered along the chain they refer to; changes in the protein carry UniProt numbers. In all, about 16,000 sequences were measured (“ka relative to ugcaugu”: median about 0.096, highest 2% from about 0.35 on). Only a selection was taken, and the highest values are over-represented in it overall.
# T1: RBFOX1 RRM RbFoxmut (Fox-RRM*) (Homo sapiens, UniProt Q9NWB1 109-208, R118D;E147R;N151S;E152T)
# T1 sequence: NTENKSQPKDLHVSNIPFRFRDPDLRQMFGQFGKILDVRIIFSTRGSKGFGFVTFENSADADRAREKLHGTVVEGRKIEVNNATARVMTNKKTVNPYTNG
# B1: AGACGGA (DNA:RNA)
# RNA: GGGAGACCGGAAUUCAGAUUGUCCAGACGGAUUAAAUCCCGUCGUAGCCACCA
# DNA 1: CAATCTGAATTCCGGTCTCCC
# DNA 2: TGGTGGCTACGACGGGATT
# B2: CACCGUU (DNA:RNA)
# RNA: B1 RNA with A25C, G26A, A27C, G30U, A31U
# DNA 1: CAATCTGAATTCCGGTCTCCC
# DNA 2: TGGTGGCTACGACGGGATT
# B3: GUGUCCA (DNA:RNA)
# RNA: B1 RNA with A25G, G26U, A27G, C28U, G29C, G30C
# DNA 1: CAATCTGAATTCCGGTCTCCC
# DNA 2: TGGTGGCTACGACGGGATT
# B4: CCCAAUU (DNA:RNA)
# RNA: GGGAGACCGGAAUUCAGAUUGUCCCCCAAUUUUAAAUCCCGUCGUAGCCACCA
# DNA 1: CAATCTGAATTCCGGTCTCCC
# DNA 2: TGGTGGCTACGACGGGATT
# B5: GUAUUUG (DNA:RNA)
# RNA: B1 RNA with A25G, G26U, C28U, G29U, G30U, A31G
# DNA 1: CAATCTGAATTCCGGTCTCCC
# DNA 2: TGGTGGCTACGACGGGATT
# B6: CCUUCAG (DNA:RNA)
# RNA: B4 RNA with C27U, A28U, A29C, U30A, U31G
# DNA 1: CAATCTGAATTCCGGTCTCCC
# DNA 2: TGGTGGCTACGACGGGATT
# B7: UGUCGGU (DNA:RNA)
# RNA: B1 RNA with A25U, A27U, A31U
# DNA 1: CAATCTGAATTCCGGTCTCCC
# DNA 2: TGGTGGCTACGACGGGATT
# B8: ACGAACU (DNA:RNA)
# RNA: B4 RNA with C25A, C27G, U30C
# DNA 1: CAATCTGAATTCCGGTCTCCC
# DNA 2: TGGTGGCTACGACGGGATT
# B9: ACUUGCC (DNA:RNA)
# RNA: B1 RNA with G26C, A27U, C28U, G30C, A31C
# DNA 1: CAATCTGAATTCCGGTCTCCC
# DNA 2: TGGTGGCTACGACGGGATT
# B10: UGGCUUG (DNA:RNA)
# RNA: B1 RNA with A25U, A27G, G29U, G30U, A31G
# DNA 1: CAATCTGAATTCCGGTCTCCC
# DNA 2: TGGTGGCTACGACGGGATT
# B11: CAGUGCG (DNA:RNA)
# RNA: B1 RNA with A25C, G26A, A27G, C28U, G30C, A31G
# DNA 1: CAATCTGAATTCCGGTCTCCC
# DNA 2: TGGTGGCTACGACGGGATT
# B12: CAGUGCC (DNA:RNA)
# RNA: B1 RNA with A25C, G26A, A27G, C28U, G30C, A31C
# DNA 1: CAATCTGAATTCCGGTCTCCC
# DNA 2: TGGTGGCTACGACGGGATT
# B13: UGCUGGC (DNA:RNA)
# RNA: B1 RNA with A25U, A27C, C28U, A31C
# DNA 1: CAATCTGAATTCCGGTCTCCC
# DNA 2: TGGTGGCTACGACGGGATT
# B14: GUGUGCC (DNA:RNA)
# RNA: B1 RNA with A25G, G26U, A27G, C28U, G30C, A31C
# DNA 1: CAATCTGAATTCCGGTCTCCC
# DNA 2: TGGTGGCTACGACGGGATT
# B15: UUGCCAC (DNA:RNA)
# RNA: B1 RNA with A25U, G26U, A27G, G29C, G30A, A31C
# DNA 1: CAATCTGAATTCCGGTCTCCC
# DNA 2: TGGTGGCTACGACGGGATT
# B16: ACUUGCG (DNA:RNA)
# RNA: B1 RNA with G26C, A27U, C28U, G30C, A31G
# DNA 1: CAATCTGAATTCCGGTCTCCC
# DNA 2: TGGTGGCTACGACGGGATT
# B17: UUGUGCC (DNA:RNA)
# RNA: B1 RNA with A25U, G26U, A27G, C28U, G30C, A31C
# DNA 1: CAATCTGAATTCCGGTCTCCC
# DNA 2: TGGTGGCTACGACGGGATT
# B18: CCGUGCC (DNA:RNA)
# RNA: B4 RNA with C27G, A28U, A29G, U30C, U31C
# DNA 1: CAATCTGAATTCCGGTCTCCC
# DNA 2: TGGTGGCTACGACGGGATT
# B19: UCCUGGC (DNA:RNA)
# RNA: B1 RNA with A25U, G26C, A27C, C28U, A31C
# DNA 1: CAATCTGAATTCCGGTCTCCC
# DNA 2: TGGTGGCTACGACGGGATT
# B20: AGUGCCU (DNA:RNA)
# RNA: B1 RNA with A27U, C28G, G29C, G30C, A31U
# DNA 1: CAATCTGAATTCCGGTCTCCC
# DNA 2: TGGTGGCTACGACGGGATT
# Molecular target: T1, RBFOX1 RRM RbFoxmut (Fox-RRM*)
# Experiment: EMSA; HiTS-Eq, 1 nM pool, 10 min; buffer printed only for the single-RNA assays: 10 mM Tris pH 7.5, 150 mM NaCl, 3.4 mM EDTA, 0.001% NP-40, 30 C
# Conditions: tags: His6 N-terminal (pET28a); label: 5' 32P
# In short: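 Purified RbFox RRM, wild type or mutant, was incubated for 10 min in 50 µL with 1 nM of a 5′-radiolabelled RNA pool carrying 7 randomized nucleotides, whose flanks were annealed to DNA oligonucleotides, over a series of increasing protein concentrations. Unbound RNA was resolved on 8% native PAGE, cut out, reverse-transcribed, barcoded by PCR and sequenced on an Illumina HiSeq 2500. Relative association constants were derived from changes in read counts for each RNA species versus the control reaction and normalised to the cognate motif.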
row,Binder,binding signal
1,B1,0.0873 KA relative to UGCAUGU
2,B2,0.0894 KA relative to UGCAUGU
3,B3,0.121 KA relative to UGCAUGU
4,B4,0.0634 KA relative to UGCAUGU
5,B5,0.17 KA relative to UGCAUGU
6,B6,0.114 KA relative to UGCAUGU
7,B7,0.112 KA relative to UGCAUGU
8,B8,0.0682 KA relative to UGCAUGU
9,B9,0.372 KA relative to UGCAUGU
10,B10,0.92 KA relative to UGCAUGU
11,B11,0.148 KA relative to UGCAUGU
12,B12,0.402 KA relative to UGCAUGU
13,B13,0.119 KA relative to UGCAUGU
14,B14,0.22 KA relative to UGCAUGU
15,B15,0.0642 KA relative to UGCAUGU
16,B16,0.156 KA relative to UGCAUGU
17,B17,0.46 KA relative to UGCAUGU
18,B18,0.264 KA relative to UGCAUGU
19,B19,0.128 KA relative to UGCAUGU
20,B20,0.0968 KA relative to UGCAUGU
